Unmarked numbers belong to inactive results. Calls of active or inactive are those of the source. No stated cut-off is given here; in the data, active means fold change permeability below about 0.7 or above about 1.3; inactive means in between.

The nature of the experiment: modulators of brain endothelial barrier permeability, primary screen, cell-based, FITC-avidin fluorescence, HTS (AID 1963498). Further: test concentration not given here. The conditions noted are these: actives lie on both sides.
`CC/C(=N\NC(=O)c1ccnc(NCCCN2CCOCC2)c1)c1ccc(Cl)cc1O`: the fold change permeability is 0.8.

On to `O=C(O)c1cc(=O)c2ccccc2[nH]1`, for which the fold change permeability was 1.6 (active).

Take `N#C/C(=C\c1ccc(-c2cc(Cl)ccc2Cl)o1)C(=O)Nc1cccc2ncccc12`: the fold change permeability was 2.1 (active).

`CC(=O)CCCCn1c(=O)c2c(ncn2C)n(C)c1=O`: the fold change permeability is 1.

Turning to `C=C1CCN([C@H](C)[C@](O)(Cn2cncn2)c2ccc(F)cc2F)CC1`, the fold change permeability is 1.4 (active).

As to `CCOC(=O)Nc1ccc(NCc2ccc(F)cc2)nc1N`, the fold change permeability was 1.6 (active).

`Cc1cc(N)c2ccccc2[n+]1CCCCCCCCCC[n+]1c(C)cc(N)c2ccccc21`: the fold change permeability is 1.6 (active).

Turning to `Cn1c(=O)c2[nH]c(-c3ccccc3)nc2n(C)c1=O`, the fold change permeability was 1.1.

Consider `CNC[C@H](O)c1ccc(O)c(O)c1`, for which the fold change permeability is 0.8.

As for `NC(=O)C(=O)O`, the fold change permeability was 0.8.

Take `CCSC(=N)N`: the fold change permeability was 1.1.

In the case of `C[C@@H](O[C@H]1OCCN(Cc2n[nH]c(=O)[nH]2)[C@H]1c1ccc(F)cc1)c1cc(C(F)(F)F)cc(C(F)(F)F)c1`, the fold change permeability was 1.4 (active).

Take `CCCCCCCCCC[Si](C)(C)CCC(=O)NC(Cc1ccc(C)cc1)c1ccccc1` (centres undefined): the fold change permeability is 0.8.

Turning to `Nc1ccc(-c2ccc3ncc4ccc(=O)n(-c5cccc(C(F)(F)F)c5)c4c3c2)cn1`, the fold change permeability is 1.3 (active).

As to `CN(C)CCC=C1c2ccccc2C=Cc2ccccc21`, the fold change permeability is 1.1.

For the molecule `Fc1ccc(CN(C2=NCCN2)c2c(Cl)cccc2Cl)cc1`, the fold change permeability was 1.1.

As to `CN(C)CCCc1cc(C(=O)Nc2ccc(-c3ccncc3)cc2)ccc1O`, the fold change permeability is 1.

Turning to `O=C(O)CNC(=O)C(CS)Cc1ccccc1` (centres undefined), the fold change permeability is 0.6 (active).

On to `O=C1CN2Cc3c(ccc(Cl)c3Cl)N=C2N1`, for which the fold change permeability is 1.1.

For `CC(=O)O[C@H]1CC[C@@]2(C)C(=CC[C@@H]3[C@@H]2CC[C@]2(C)C(c4cccnc4)=CC[C@@H]32)C1`, the fold change permeability is 1.8 (active).

With `Cc1ccccc1N1C(=O)c2cc(S(N)(=O)=O)c(Cl)cc2NC1C` (centres undefined), the fold change permeability was 0.8.

On to `O=C1CCCC(=O)C1C(=O)c1ccc(C(F)(F)F)cc1[N+](=O)[O-]`, for which the fold change permeability was 0.9.

Regarding `NC/C=C\C(=O)O`, the fold change permeability is 1.2.

Consider `O=c1ccn([C@@H]2O[C@H](COP(=O)(O)OP(=O)(O)O)[C@@H](O)[C@H]2O)c(=O)[nH]1`, for which the fold change permeability was 0.8.

For the molecule `Cc1ccc(N(CC2=NCCN2)c2cccc(O)c2)cc1`, the fold change permeability is 1.1.

Consider `CC(C)(C)NCC(O)COc1nsnc1N1CCOCC1` (centres undefined), for which the fold change permeability is 1.4 (active).

`CC(C)NCC(O)COc1ccc(COCCOC(C)C)cc1` (centres undefined): the fold change permeability is 0.8.

`O=C1/C(=C/c2cccs2)CC/C1=C\c1cccs1`: the fold change permeability is 1.6 (active).

Regarding `COc1ccccc1OCCNCC(O)COc1cccc2[nH]c3ccccc3c12` (centres undefined), the fold change permeability is 1.7 (active).

Take `COc1ccc(Cl)cc1C(=O)NCCc1ccc(S(=O)(=O)NC(=O)NC2CCCCC2)cc1`: the fold change permeability is 0.7 (active).

For the molecule `NC(=Nc1ccc(OCCCCCOc2ccc(N=C(N)c3ccccc3)cc2)cc1)c1ccccc1`, the fold change permeability was 1.

`COc1cc2ncnc(-n3nc(-c4ccccn4)nc3N)c2cc1OC`: the fold change permeability was 2 (active).

Regarding `COc1cc(O)cc(CCc2ccc(OC)c(O)c2)c1`, the fold change permeability is 1.9 (active).

In the case of `CC(=O)O[C@H]1C[C@@H]2CC[C@@H]3[C@H](CC[C@@]4(C)[C@H]3C[C@H]([N+]3(C)CCCCC3)[C@@H]4OC(C)=O)[C@@]2(C)C[C@@H]1[N+]1(C)CCCCC1`, the fold change permeability is 1.

As to `COc1cc2nc(N3CCCN(C)CC3)nc(NC3CCN(Cc4ccccc4)CC3)c2cc1OC`, the fold change permeability was 2.2 (active).

With `O=C(O)c1cc(=O)c2c(Cl)cc(Cl)cc2[nH]1`, the fold change permeability is 1.1.

As for `Oc1cc2c(cc1O)CN(C(=S)NCCc1ccc(Cl)cc1)CCC2`, the fold change permeability is 1.8 (active).

Regarding `CCOC(=O)C1=C[C@]2(CC)CCCN3CCc4c(n1c1ccccc41)[C@@H]32`, the fold change permeability is 1.8 (active).

On to `Cc1ccccc1N1CCN(CCc2nnc3n2CCCC3)CC1`, for which the fold change permeability is 0.9.

Values taken from PubChem BioAssay.
